Inconclusive results are not listed. Active and inactive are the calls of the source. How the source made its calls: active means hit-call score of the fitted dose curve at least 0.9, where 1 is the maximum; inconclusive means response in the unintended direction; inactive means score below 0.9.
Tests used:
[1] = target: human Protein Tyrosine Phosphatase Receptor Type B (PTPRB), PTPRB (gene 5787) (UniProt P23467); assay: NVS_ENZ_hPTPRB: NovaScreen (NVS) Enzymatic Assay for human Protein Tyrosine Phosphatase Receptor Type B (PTPRB) (AID 2283211)
Procedure, shortened: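 Recombinant human PTPRB with a fluorescent substrate, product separated by electrophoretic mobility shift; read 1 h after dosing. Primary screen in duplicate at 25 uM; actives then retested in concentration series; loss of signal versus DMSO.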

[2] = target: human Protein Tyrosine Phosphatase Receptor Type F (PTPRF), PTPRF (gene 5792) (UniProt P10586); assay: NVS_ENZ_hPTPRF: NovaScreen (NVS) Enzymatic Assay for human Protein Tyrosine Phosphatase Receptor Type F (PTPRF) (AID 2283213)
Procedure, shortened: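 Cell-free fluorescence enzyme assay with recombinant protein and substrate; product separated by electrophoretic mobility shift. Read 1 h after dosing, single 25 uM duplicate screen, then concentration-response up to 50 uM; loss of signal vs DMSO.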

[3] = target: human Sirtuin 2 (SIRT2), SIRT2 (gene 22933) (UniProt Q8IXJ6); assay: NVS_ENZ_hSIRT2: NovaScreen (NVS) Enzymatic Assay for human Sirtuin 2 (SIRT2) (AID 2283217)
Procedure, shortened: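 Cell-free recombinant human SIRT2, fluorescent substrate with product separated by electrophoretic mobility shift, 1 hr. Screened in duplicate at 25 uM; hits rerun singly in concentration-response up to 50 uM, relative to DMSO.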

[4] = target: human Sirtuin 1 (SIRT1), SIRT1 (gene 23411) (UniProt Q96EB6); assay: NVS_ENZ_hSIRT1: NovaScreen (NVS) Enzymatic Assay for human Sirtuin 1 (SIRT1) (AID 2283219)
Procedure, shortened: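 Cell-free recombinant SIRT1 with a fluorescent substrate; substrate and product separated by electrophoretic mobility shift and read by fluorescence intensity, 1 h after dosing. Primary screen at 25 uM in duplicate; hits re-run in concentration-response up to 50 uM, relative to DMSO.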

[5] = target: human SRC Proto-Oncogene, Non-receptor Tyrosine Kinase (SRC), SRC (gene 6714) (UniProt P12931); assay: NVS_ENZ_hSRC: NovaScreen (NVS) Enzymatic Assay for human SRC Proto-Oncogene, Non-receptor Tyrosine Kinase (SRC) (AID 2283223)
Procedure, shortened: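 Cell-free kinase activity assay with fluorescent substrate, product separated by electrophoretic mobility shift, read 1 h after dosing. Duplicate single point at 25 uM, then concentration-response up to 50 uM; loss of signal versus DMSO.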

[6] = target: human Vascular Endothelial Growth Factor Receptor 1 (VEGFR1), FLT1 (gene 2321) (UniProt P17948); assay: NVS_ENZ_hVEGFR1: NovaScreen (NVS) Enzymatic Assay for human Vascular Endothelial Growth Factor Receptor 1 (VEGFR1) (AID 2283226)
Procedure, shortened: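 Cell-free assay of recombinant human VEGFR1 kinase with substrate, measured 1 h after dosing; fluorescence with electrophoretic mobility-shift separation of substrate and product, referenced to DMSO; primary screen at 25 uM in duplicate, actives then run in concentration series.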

[7] = target: human Vascular Endothelial Growth Factor Receptor 3 (VEGFR3), FLT4 (gene 2324) (UniProt P35916); assay: NVS_ENZ_hVEGFR3: NovaScreen (NVS) Enzymatic Assay for human Vascular Endothelial Growth Factor Receptor 3 (VEGFR3) (AID 2283229)
Procedure, shortened: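 Cell-free recombinant VEGFR3 kinase reaction with fluorescent substrate, read 1 h after dosing by electrophoretic mobility shift separation of substrate and product. Single-concentration duplicate screen at 25 uM, then concentration-response up to 50 uM; loss of activity versus DMSO.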

[8] = target: human Vascular Endothelial Growth Factor Receptor 2 (VEGFR2), KDR (gene 3791) (UniProt P35968); assay: NVS_ENZ_hVEGFR2: NovaScreen (NVS) Enzymatic Assay for human Vascular Endothelial Growth Factor Receptor 2 (VEGFR2) (AID 2283230)
Procedure, shortened: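 Cell-free recombinant VEGFR2 kinase, fluorescent substrate with electrophoretic mobility-shift separation; read 1 h after dosing. Screened at 25 uM in duplicate, hits to concentration-response up to 50 uM; loss-of-signal versus DMSO.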

[9] = test system: bovine Angiotensin II Receptor Type 2 (AT2), gene 407157; assay: NVS_GPCR_bAT2: NovaScreen (NVS) G Protein-Coupled Receptor Assay for bovine Angiotensin II Receptor Type 2 (AT2) (AID 2283240)
Procedure, shortened: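 Radioligand displacement on bovine cerebellar membranes, 1 hour incubation, filter-based scintillation counting; loss of signal vs DMSO. Duplicate single-point screen at 25 uM, then concentration-response to 50 uM maximum.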

[10] = target: human Protein Tyrosine Phosphatase Non-receptor Type 6 (PTPN6), PTPN6 (gene 5777) (UniProt P29350); assay: NVS_ENZ_hPTPN6: NovaScreen (NVS) Enzymatic Assay for human Protein Tyrosine Phosphatase Non-receptor Type 6 (PTPN6) (AID 2283210)
Procedure, shortened: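 Cell-free assay with recombinant PTPN6 expressed in SF9 cells, fluorescent substrate, product separated from substrate by electrophoretic mobility shift; read 1.33 hours after dosing. Primary screen in duplicate at 25 uM, actives retested in concentration series; DMSO baseline.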

[11] = target: human Protein Tyrosine Phosphatase Receptor Type M (PTPRM), PTPRM (gene 5797) (UniProt P28827); assay: NVS_ENZ_hPTPRM: NovaScreen (NVS) Enzymatic Assay for human Protein Tyrosine Phosphatase Receptor Type M (PTPRM) (AID 2283215)
Procedure, shortened: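 Cell-free recombinant PTPRM with fluorogenic substrate; product separated from substrate by electrophoretic mobility shift and read by fluorescence, 1.33 h after dosing. Primary screen single concentration (25 uM) in duplicate; actives retested in concentration series; loss of signal versus DMSO.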

[12] = target: bovine Dopamine Receptor (DR), Non-selective Binding, DRD1 (gene 281125) (UniProt Q95136); assay: NVS_GPCR_bDR_NonSelective: NovaScreen (NVS) G Protein-Coupled Receptor Assay for bovine Dopamine Receptor (DR), Non-selective Binding (AID 2283241)
Procedure, shortened: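 Bovine striatal membranes; radioligand displacement read by filtration and scintillation counting 1 h after dosing, loss of signal vs DMSO. Screened in duplicate at 25 uM, then concentration-response for hits.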

[13] = target: human Rho Associated Coiled-coil Containing Protein Kinase 1 (ROCK1), ROCK1 (gene 6093) (UniProt Q13464); assay: NVS_ENZ_hROCK1: NovaScreen (NVS) Enzymatic Assay for human Rho Associated Coiled-coil Containing Protein Kinase 1 (ROCK1) (AID 2283214)
Procedure, shortened: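 Cell-free recombinant human ROCK1 activity assay; fluorescent substrate and product separated by electrophoretic mobility shift, read 1 h after dosing. Screened in duplicate at 25 uM; loss of signal versus DMSO baseline scored as inhibition.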

[14] = target: human Tropomyosin Receptor Kinase A (TRKA), NTRK1 (gene 4914) (UniProt P04629); assay: NVS_ENZ_hTrkA: NovaScreen (NVS) Enzymatic Assay for human Tropomyosin Receptor Kinase A (TRKA) (AID 2283224)
Procedure, shortened: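 Recombinant human TrkA activity read after 1 h by fluorescence with electrophoretic mobility shift separating substrate and product. Primary screen in duplicate at 25 uM; actives were rerun in concentration-response up to 50 uM. Loss of signal versus DMSO.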

[15] = target: sheep Cyclooxygenase-1 (Cox1), PTGS1 (gene 443551) (UniProt P05979); assay: NVS_ENZ_oCOX1: NovaScreen (NVS) Enzymatic Assay for sheep Cyclooxygenase-1 (Cox1) (AID 2283239);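 further: actives reduce cyclooxygenase activity so potencies are for inhibitors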
Procedure, shortened: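 Native ovine seminal vesicle protein serves as enzyme source in this biochemical assay. Colorimetric signal is recorded 0.66 h after chemical addition, and decreases versus the DMSO control define activity.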

[16] = target: human Sirtuin 3 (SIRT3), SIRT3 (gene 23410) (UniProt Q9NTG7); assay: NVS_ENZ_hSIRT3: NovaScreen (NVS) Enzymatic Assay for human Sirtuin 3 (SIRT3) (AID 2283222)
Procedure, shortened: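 Cell-free enzyme assay with recombinant protein and fluorescent substrate, product separated by electrophoretic mobility shift; read 1 hour after dosing. Screened in duplicate at 25 uM, then singleton concentration-response up to 50 uM; loss of signal versus DMSO.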

[17] = target: rabbit Imidazoline 2 Central (I2C), CKB (gene 100009085) (UniProt P00567); assay: NVS_ENZ_rabI2C: NovaScreen (NVS) Enzymatic Assay for rabbit Imidazoline 2 Central (I2C) (AID 2283228)
Procedure, shortened: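 Rabbit brain membranes, cell-free; readout by filter-based scintillation counting 1.5 hours after dosing, loss of signal vs DMSO. Initial duplicate test at 25 uM, then concentration-response with 50 uM top concentration.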

Chain of human SRC Proto-Oncogene, Non-receptor Tyrosine Kinase (SRC), SRC (gene 6714) (P12931 whole entry, looked up): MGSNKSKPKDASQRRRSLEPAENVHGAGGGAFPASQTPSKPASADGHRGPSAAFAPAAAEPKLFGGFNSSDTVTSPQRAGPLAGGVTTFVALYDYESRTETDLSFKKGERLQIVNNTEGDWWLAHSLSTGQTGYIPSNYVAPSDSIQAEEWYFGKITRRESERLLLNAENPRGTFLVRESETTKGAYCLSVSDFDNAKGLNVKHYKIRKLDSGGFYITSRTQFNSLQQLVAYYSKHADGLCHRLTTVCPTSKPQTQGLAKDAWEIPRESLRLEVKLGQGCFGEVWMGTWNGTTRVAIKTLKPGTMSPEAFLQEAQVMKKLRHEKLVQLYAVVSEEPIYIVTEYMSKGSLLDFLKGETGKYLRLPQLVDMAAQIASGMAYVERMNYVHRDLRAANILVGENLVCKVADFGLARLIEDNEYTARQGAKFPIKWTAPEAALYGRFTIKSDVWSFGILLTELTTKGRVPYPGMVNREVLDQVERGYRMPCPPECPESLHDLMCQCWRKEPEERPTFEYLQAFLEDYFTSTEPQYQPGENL
Chain of human Sirtuin 2 (SIRT2), SIRT2 (gene 22933) (Q8IXJ6 whole entry, looked up): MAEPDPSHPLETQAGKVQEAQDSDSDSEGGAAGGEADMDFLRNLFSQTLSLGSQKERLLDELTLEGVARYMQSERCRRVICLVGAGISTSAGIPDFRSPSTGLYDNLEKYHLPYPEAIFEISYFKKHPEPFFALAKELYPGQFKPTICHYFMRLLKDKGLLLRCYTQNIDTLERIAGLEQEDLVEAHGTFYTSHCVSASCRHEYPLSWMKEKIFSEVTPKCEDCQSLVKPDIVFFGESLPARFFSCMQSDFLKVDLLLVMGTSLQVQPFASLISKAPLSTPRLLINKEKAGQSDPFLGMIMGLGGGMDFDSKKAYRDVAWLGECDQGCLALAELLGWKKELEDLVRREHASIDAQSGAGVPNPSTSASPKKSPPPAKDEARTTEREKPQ
Chain of human Rho Associated Coiled-coil Containing Protein Kinase 1 (ROCK1), ROCK1 (gene 6093) (Q13464 whole entry, looked up): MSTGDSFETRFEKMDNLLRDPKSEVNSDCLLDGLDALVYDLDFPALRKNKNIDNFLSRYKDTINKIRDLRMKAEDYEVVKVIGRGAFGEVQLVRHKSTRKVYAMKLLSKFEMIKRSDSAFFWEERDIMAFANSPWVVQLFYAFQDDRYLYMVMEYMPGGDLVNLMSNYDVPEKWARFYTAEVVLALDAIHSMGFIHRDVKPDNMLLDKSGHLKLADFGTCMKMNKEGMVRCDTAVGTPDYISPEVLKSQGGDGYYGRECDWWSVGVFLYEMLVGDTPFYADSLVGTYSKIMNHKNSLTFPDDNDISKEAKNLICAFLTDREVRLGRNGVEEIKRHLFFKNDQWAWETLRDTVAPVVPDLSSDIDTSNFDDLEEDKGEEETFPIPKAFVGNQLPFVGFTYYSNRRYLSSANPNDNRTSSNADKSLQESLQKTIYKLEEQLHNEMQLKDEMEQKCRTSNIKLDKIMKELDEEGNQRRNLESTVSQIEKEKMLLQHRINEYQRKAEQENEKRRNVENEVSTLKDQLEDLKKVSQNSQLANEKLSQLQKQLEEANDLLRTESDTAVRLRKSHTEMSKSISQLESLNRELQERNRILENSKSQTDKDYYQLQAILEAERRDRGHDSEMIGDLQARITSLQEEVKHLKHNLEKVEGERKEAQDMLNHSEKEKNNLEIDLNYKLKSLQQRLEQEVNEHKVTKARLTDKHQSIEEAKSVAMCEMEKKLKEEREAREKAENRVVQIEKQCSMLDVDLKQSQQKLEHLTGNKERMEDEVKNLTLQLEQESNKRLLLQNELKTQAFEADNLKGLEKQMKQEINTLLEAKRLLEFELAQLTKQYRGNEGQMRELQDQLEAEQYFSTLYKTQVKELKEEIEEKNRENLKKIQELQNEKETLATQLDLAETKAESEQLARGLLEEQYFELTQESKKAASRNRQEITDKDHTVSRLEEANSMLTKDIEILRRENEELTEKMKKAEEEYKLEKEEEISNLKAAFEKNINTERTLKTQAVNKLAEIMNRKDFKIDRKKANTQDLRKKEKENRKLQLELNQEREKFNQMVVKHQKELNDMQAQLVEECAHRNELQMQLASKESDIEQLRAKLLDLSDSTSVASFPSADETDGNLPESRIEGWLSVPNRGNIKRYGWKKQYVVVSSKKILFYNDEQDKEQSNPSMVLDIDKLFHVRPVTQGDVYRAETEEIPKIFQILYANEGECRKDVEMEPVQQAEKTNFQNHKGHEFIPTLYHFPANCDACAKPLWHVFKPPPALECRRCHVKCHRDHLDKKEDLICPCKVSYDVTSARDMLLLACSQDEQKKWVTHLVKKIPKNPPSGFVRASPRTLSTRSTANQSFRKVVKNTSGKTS
Chain of human Sirtuin 1 (SIRT1), SIRT1 (gene 23411) (Q96EB6 whole entry, looked up): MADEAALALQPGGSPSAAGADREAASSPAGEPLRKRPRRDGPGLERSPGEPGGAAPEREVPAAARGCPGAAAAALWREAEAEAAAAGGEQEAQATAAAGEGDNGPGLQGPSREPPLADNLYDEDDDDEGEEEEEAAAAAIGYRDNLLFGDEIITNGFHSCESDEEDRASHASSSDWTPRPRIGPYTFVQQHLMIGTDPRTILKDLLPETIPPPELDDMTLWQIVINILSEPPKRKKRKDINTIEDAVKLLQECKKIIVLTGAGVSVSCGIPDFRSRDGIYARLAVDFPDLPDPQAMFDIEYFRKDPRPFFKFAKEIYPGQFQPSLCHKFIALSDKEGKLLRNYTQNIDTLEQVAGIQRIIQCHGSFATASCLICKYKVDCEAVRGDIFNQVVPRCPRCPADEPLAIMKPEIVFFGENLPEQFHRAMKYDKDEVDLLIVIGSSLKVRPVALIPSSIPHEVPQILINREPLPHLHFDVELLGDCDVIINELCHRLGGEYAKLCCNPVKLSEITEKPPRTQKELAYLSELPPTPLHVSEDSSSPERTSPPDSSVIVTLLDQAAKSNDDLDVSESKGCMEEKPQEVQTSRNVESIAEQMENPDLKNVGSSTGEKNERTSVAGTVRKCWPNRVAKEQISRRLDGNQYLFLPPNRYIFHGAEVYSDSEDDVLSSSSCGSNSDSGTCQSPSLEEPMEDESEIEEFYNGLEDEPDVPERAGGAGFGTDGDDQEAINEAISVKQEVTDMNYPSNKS
Chain of human Tropomyosin Receptor Kinase A (TRKA), NTRK1 (gene 4914) (P04629 whole entry, looked up): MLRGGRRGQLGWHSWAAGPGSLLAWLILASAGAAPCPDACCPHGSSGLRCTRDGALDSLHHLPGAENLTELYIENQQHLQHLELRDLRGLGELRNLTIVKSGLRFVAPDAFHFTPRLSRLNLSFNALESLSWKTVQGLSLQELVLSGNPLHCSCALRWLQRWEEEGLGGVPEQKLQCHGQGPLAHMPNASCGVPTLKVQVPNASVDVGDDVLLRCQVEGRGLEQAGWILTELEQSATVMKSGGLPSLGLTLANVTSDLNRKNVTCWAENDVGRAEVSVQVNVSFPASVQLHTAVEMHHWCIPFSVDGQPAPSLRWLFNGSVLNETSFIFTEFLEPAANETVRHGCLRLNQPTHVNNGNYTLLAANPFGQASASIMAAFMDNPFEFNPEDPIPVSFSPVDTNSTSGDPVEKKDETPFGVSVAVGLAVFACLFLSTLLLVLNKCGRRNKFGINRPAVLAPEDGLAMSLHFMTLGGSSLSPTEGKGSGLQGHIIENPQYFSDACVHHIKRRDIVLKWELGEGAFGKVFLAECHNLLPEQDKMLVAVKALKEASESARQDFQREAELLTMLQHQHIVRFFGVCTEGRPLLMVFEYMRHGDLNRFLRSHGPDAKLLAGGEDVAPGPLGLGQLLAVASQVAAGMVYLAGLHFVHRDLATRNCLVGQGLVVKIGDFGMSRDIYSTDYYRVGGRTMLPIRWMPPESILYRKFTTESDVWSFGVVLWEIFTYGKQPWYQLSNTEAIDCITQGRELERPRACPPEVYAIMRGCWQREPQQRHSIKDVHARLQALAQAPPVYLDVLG
Chain of human Protein Tyrosine Phosphatase Non-receptor Type 6 (PTPN6), PTPN6 (gene 5777) (P29350 whole entry, looked up): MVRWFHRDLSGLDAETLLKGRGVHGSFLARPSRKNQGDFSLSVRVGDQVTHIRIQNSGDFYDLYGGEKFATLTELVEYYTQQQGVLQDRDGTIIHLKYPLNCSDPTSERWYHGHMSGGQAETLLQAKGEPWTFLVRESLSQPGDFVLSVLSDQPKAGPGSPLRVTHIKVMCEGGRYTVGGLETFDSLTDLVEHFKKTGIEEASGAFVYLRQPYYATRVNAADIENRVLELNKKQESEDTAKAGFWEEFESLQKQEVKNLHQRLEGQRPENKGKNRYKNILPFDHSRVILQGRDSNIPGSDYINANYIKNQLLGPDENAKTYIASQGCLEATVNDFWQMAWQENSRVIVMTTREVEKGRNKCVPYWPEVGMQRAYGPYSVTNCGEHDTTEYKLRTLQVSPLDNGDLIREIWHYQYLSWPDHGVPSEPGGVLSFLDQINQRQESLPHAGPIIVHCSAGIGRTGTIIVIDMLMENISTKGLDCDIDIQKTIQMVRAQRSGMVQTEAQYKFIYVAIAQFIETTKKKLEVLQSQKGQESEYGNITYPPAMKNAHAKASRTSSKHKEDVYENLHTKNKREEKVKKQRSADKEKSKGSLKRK
Chain of sheep Cyclooxygenase-1 (Cox1), PTGS1 (gene 443551) (P05979 whole entry, looked up): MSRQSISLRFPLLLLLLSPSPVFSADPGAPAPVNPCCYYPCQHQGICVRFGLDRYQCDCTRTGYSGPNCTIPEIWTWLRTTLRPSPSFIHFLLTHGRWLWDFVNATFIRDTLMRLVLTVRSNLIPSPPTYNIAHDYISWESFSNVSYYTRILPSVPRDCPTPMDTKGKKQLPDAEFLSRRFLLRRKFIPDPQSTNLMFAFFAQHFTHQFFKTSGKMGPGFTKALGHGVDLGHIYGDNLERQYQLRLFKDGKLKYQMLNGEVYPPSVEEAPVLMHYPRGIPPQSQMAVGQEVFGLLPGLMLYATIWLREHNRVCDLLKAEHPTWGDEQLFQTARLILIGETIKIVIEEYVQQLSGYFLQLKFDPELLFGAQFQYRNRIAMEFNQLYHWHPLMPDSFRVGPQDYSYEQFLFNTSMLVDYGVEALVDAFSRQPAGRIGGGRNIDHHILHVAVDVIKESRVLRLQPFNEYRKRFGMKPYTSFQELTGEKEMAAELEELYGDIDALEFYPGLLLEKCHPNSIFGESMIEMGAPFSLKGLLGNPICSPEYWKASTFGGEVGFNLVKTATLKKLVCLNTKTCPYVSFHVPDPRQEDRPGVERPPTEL

**Q.** With `CCCCCCCC/C=C\CCCCCCCC(=O)OC[C@@H](O)[C@H]1OC[C@H](O)[C@H]1O` as the compound, how does the outcome [1] read?
**A.** inactive

**Q.** What about the outcome [2] of the same compound?
**A.** inactive

**Q.** And the outcome [3]?
**A.** inactive

**Q.** What about the outcome [4] of the same compound?
**A.** inactive

**Q.** And the outcome [5]?
**A.** inactive

**Q.** What about the outcome [6] of the same compound?
**A.** inactive

**Q.** And the outcome [7]?
**A.** inactive

**Q.** And the AC50 [8]?
**A.** 40.7 µM (active)

**Q.** And the outcome [9]?
**A.** inactive

**Q.** How did the outcome [10] turn out when `NNC(=O)c1ccncc1` was run?
**A.** inactive

**Q.** What about the outcome [4] of the same compound?
**A.** inactive

**Q.** Which results are given for `NC(=O)N1c2ccccc2C=Cc2ccccc21`?
**A.** outcome [10]: inactive; outcome [11]: inactive

**Q.** With `COS(C)(=O)=O` as the compound, how does the outcome [10] read?
**A.** inactive

**Q.** What about the outcome [12] of the same compound?
**A.** inactive

**Q.** `CC(=O)c1ccccc1` was tested. Which outcome [13] did it give?
**A.** inactive

**Q.** And the outcome [4]?
**A.** inactive

**Q.** Which results are given for `Cc1nc(-c2ccccn2)ncc1C(=O)Nn1cc(C)c2cc(F)ccc21`?
**A.** outcome [11]: inactive; outcome [3]: inactive; outcome [14]: inactive; outcome [6]: inactive; outcome [8]: inactive; outcome [15]: inactive

**Q.** For `CCCc1ccccc1`, which outcome [13] is on record?
**A.** inactive

**Q.** Which outcome [13] does the source give for `CCN(CC)C(=S)SSC(=S)N(CC)CC` here?
**A.** inactive

**Q.** What about the outcome [4] of the same compound?
**A.** inactive

**Q.** What about the outcome [14] of the same compound?
**A.** inactive

**Q.** What about the outcome [7] of the same compound?
**A.** inactive

**Q.** What about the outcome [8] of the same compound?
**A.** inactive

**Q.** How did the outcome [10] turn out when `O=S1(=O)CCCO1` was run?
**A.** inactive

**Q.** For `CCCC(CCC)C(=O)O`, which outcome [1] is on record?
**A.** inactive

**Q.** What about the outcome [13] of the same compound?
**A.** inactive

**Q.** What about the outcome [3] of the same compound?
**A.** inactive

**Q.** And the outcome [4]?
**A.** inactive

**Q.** And the outcome [16]?
**A.** inactive

**Q.** And the outcome [5]?
**A.** inactive

**Q.** And the outcome [14]?
**A.** inactive

**Q.** And the outcome [7]?
**A.** inactive

**Q.** For `O=C(O)[C@H](O)[C@@H](O)C(=O)O`, which outcome [10] is on record?
**A.** inactive

**Q.** With `O=c1[nH]cnc2c1ncn2[C@H]1CC[C@@H](CO)O1` as the compound, how does the outcome [13] read?
**A.** inactive

**Q.** What about the outcome [11] of the same compound?
**A.** inactive

**Q.** And the outcome [4]?
**A.** inactive

**Q.** And the outcome [5]?
**A.** inactive

**Q.** And the outcome [14]?
**A.** inactive

**Q.** And the outcome [7]?
**A.** inactive

**Q.** How did the outcome [11] turn out when `CCOc1ccc2[nH]cc(C(=O)NCc3ccccc3)c(=O)c2n1` was run?
**A.** inactive

**Q.** What does the source list for `O=C(O)c1cccc(C(=O)O)c1`?
**A.** outcome [10]: inactive; outcome [15]: inactive

**Q.** `c1ccc2ncccc2c1` was tested. Which outcome [10] did it give?
**A.** inactive

**Q.** And the outcome [11]?
**A.** inactive

**Q.** What about the AC50 [17] of the same compound?
**A.** 6.6 µM (active)

**Q.** What does the source list for `O=C(O)c1ccc2c(c1)nc(C(=O)NC1CCN(C3CC3)CC1)n2Cc1cc(-c2ccc(Cl)s2)on1`?
**A.** outcome [2]: inactive; outcome [11]: inactive; outcome [3]: inactive; outcome [5]: inactive

**Q.** How did the outcome [3] turn out when `COCc1nnc(-c2ccc[n+]([O-])c2)n1-c1c(Cl)c(Cl)cc2[nH]c(=O)c(=O)[nH]c12` was run?
**A.** inactive

**Q.** What about the outcome [4] of the same compound?
**A.** inactive

**Q.** With `C=CN1CCCC1=O` as the compound, how does the outcome [10] read?
**A.** inactive

**Q.** `C[C@]12C=CC(=O)C=C1CC[C@H]1[C@@H]3C[C@@H](O)[C@](O)(C(=O)CO)[C@@]3(C)C[C@H](O)[C@@]12F` was tested. Which outcome [10] did it give?
**A.** inactive

Source: PubChem BioAssay (EPA / NIEHS)
